Results filed as inconclusive are left out. Entries that show only a call come without a potency. The source made the active and inactive calls. Calls follow the shape of the dose curve; as a rule, active = well fitted inhibition curve with a large enough effect; inconclusive = small, poorly fitted or top-dose-only effect, or effect the other way; inactive = flat fitted curve, though single readings scatter.
Target: ATP-dependent 6-phosphofructokinase (Trypanosoma brucei brucei) (UniProt O15648)
Assay: qHTS Assay to Find Inhibitors of T. brucei phosphofructokinase: hit validation (AID 492961);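 also: luminescence reports ADP formed as PFK phosphorylates fructose-6-phosphate with ATP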
Conditions: T. brucei PFK, ADP-Glo luminescence; series mostly up to 51.4 µM
Summary of the method: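 Compounds titrated; %activity normalized to 0x and 1x enzyme controls, curve-fitted. Readout: ADP-Glo luminescence after 45 min room-temperature reaction of 1.25 nM PFK, 0.1 mM ATP, 0.5 mM F6P, pH 8.0.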

Chain of ATP-dependent 6-phosphofructokinase (Trypanosoma brucei brucei) (O15648 whole entry, looked up): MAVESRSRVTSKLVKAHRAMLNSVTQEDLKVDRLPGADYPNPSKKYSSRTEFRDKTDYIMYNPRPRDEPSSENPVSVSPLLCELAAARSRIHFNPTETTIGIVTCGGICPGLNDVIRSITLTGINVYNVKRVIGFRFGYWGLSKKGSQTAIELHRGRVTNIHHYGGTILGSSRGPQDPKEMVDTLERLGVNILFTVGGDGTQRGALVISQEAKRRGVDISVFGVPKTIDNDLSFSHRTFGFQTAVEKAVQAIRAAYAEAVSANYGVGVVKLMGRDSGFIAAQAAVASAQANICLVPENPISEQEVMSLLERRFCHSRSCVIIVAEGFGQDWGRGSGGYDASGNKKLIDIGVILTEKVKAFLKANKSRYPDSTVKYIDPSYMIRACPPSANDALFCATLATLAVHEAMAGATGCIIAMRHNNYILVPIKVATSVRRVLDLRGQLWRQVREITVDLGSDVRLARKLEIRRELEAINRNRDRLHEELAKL

Row | SMILES | Potency
1 | [O]=[Bi][O]C(=O)[O][Bi]=[O] | inactive
2 | CC(C)(C)c1ccc2c(S(=O)(=O)O)c(C(C)(C)C)ccc2c1 | inactive
3 | O=C1[O][Bi][O]c2ccccc21 | inactive
4 | ClC(Cl)Cl | inactive
5 | CC/C=C\C/C=C\C/C=C\C/C=C\C/C=C\C/C=C\CCC(=O)O | inactive
6 | C=CC(=O)O | inactive
7 | CC(=O)[C@H]1CC[C@H]2[C@@H]3C=CC4=CC(=O)CC[C@@]4(C)[C@H]3CC[C@]12C | inactive
8 | OCl | inactive
9 | O=[N+]([O-])c1c(Cl)cccc1-c1c[nH]cc1Cl | inactive
10 | CCOC(=O)Cc1ccc(-c2ccccc2)cc1 | inactive
11 | CN[C@@H]1[C@H](O[C@H]2[C@H](O[C@H]3[C@H](O)[C@@H](O)[C@H](N=C(N)N)[C@@H](O)[C@@H]3N=C(N)N)O[C@@H](C)[C@]2(O)C=O)O[C@@H](CO)[C@H](O)[C@H]1O | inactive
12 | CC1=CCC2CC1C2(C)C (stereo unspecified) | inactive
13 | C(=C\c1ccncc1)/c1ccccc1 | inactive
14 | Cc1ncc(C[n+]2csc(CCOP(=O)(O)O)c2C)c(N)n1 | inactive
15 | CC1CCC(NC(=O)N(CCCl)N=O)CC1 (stereo unspecified) | inactive
16 | O=C(c1cc2ccccc2o1)N1CCN(Cc2ccccc2)CC1 | inactive
17 | CC(=O)c1ccc2c(c1)N(CCCN1CCN(CCO)CC1)c1ccccc1S2 | inactive
18 | CCCCO | inactive

Row | SMILES | Potency
19 | Cn1c(=O)c2c(ncn2CCOC(=O)C(C)(C)Oc2ccc(Cl)cc2)n(C)c1=O | inactive
20 | CC(=O)Nc1ccc(OC(C)=O)cc1 | inactive
21 | CCOc1ccc(S(=O)(=O)O)c2cccnc12 | inactive
22 | CC1=CC(=O)NS(=O)(=O)O1 | inactive
23 | CC1=C(/C=C/C(C)=C/C=C/C(C)=C/C(=O)Oc2c(C)c(C)c3c(c2C)CC[C@@](C)(CCC[C@H](C)CCC[C@H](C)CCCC(C)C)O3)C(C)(C)CCC1 | inactive
24 | CCN(CC)CCOc1ccc2nc(N(C)C)sc2c1 | inactive
25 | O=C1c2ccccc2C(=O)C1c1ccc(Cl)cc1 | inactive
26 | CC(=O)N[C@@H]1C(O[C@H]2O[C@H](C(=O)O)C(O)[C@H](O)[C@H]2O)[C@H](O)[C@@H](CO)O[C@H]1O[C@@H]1C(C(=O)O)O[C@@H](O[C@H]2[C@H](O)[C@@H](CO)OC(O)[C@@H]2NC(C)=O)[C@H](O)[C@H]1O (stereo partly specified) | inactive
27 | CCCCCc1ccc(C)cc1O | inactive
28 | N[C@@H](Cc1cc(I)c(Oc2ccc(O)c(I)c2)c(I)c1)C(=O)O | inactive
29 | N=C(N)c1ccc(/C=C/c2ccc(C(=N)N)cc2O)cc1 | inactive
30 | CCCCCCCCCCCC(=O)OCC(O)CO (stereo unspecified) | inactive
31 | [O]=[Bi][O][Bi]=[O] | inactive
32 | CC(C)CCCC(C)NC(C)C (stereo unspecified) | inactive
33 | CCCCCCCCCC(=O)NO | inactive
34 | O=C(/C=C/c1cccc(F)c1)NC1CC1 | inactive
35 | CC(=O)NCCCS(=O)(=O)O | inactive
36 | CCOC(=O)c1c[nH]c2cc(OCC(C)C)c(OCC(C)C)cc2c1=O | inactive

From PubChem BioAssay (NCATS)
